Among the data in PubChem BioAssay AID1256 (The Scripps Research Institute Molecular Screening Center, 2008) are inhibition values, retold here.

The other results are listed elsewhere or left out. A number with no mark means an inactive call. Activity calls are given as the source filed them. No stated cut-off is given here; in the data, active means inhibition above about 20%; inactive means the rest.

In the assay the target is Neuropeptide Y receptor type 1 (Homo sapiens) (UniProt P25929). Description: blockade of human NPY-Y1 in cells – counter-screen for NPY-Y2 antagonist project (AID 1256).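 Further: cells challenged with NPY then isoproterenol with cAMP sensed through a CNG channel.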 Particulars: cell-based NPY-Y1 antagonism counterscreen; at 3.6 µM; active compounds read high.
Sequence of Neuropeptide Y receptor type 1 (Homo sapiens) (P25929 whole entry, looked up): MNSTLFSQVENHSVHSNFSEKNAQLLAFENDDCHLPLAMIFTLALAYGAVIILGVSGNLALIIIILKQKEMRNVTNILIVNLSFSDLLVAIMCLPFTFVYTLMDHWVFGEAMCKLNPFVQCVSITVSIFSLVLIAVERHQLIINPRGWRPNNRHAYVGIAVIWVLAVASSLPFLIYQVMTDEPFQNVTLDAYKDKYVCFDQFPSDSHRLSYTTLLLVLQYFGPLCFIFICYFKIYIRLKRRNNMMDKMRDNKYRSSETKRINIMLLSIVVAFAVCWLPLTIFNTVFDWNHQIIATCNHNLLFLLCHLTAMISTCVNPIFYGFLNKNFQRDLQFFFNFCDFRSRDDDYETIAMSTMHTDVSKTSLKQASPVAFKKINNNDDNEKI
As for `N#Cc1ccc(C(c2nnnn2CCc2ccccc2)N2CCCCCC2)cc1` (centres undefined), the inhibition (commonly the change of the read-out against control, counted positive when it falls) is 7.96%.

In the case of `O=C(Nc1nnc(SCc2c(Cl)cccc2Cl)s1)C1CCCO1` (centres undefined), the inhibition is 12.1%. As for `CCOc1ccc(C(O)Cn2c(=N)n(CCN3CCCCC3)c3ccccc32)cc1` (centres undefined), the figure is 13.1%; as for `Cc1cc(C)nc(-n2ncc3c2CC(c2ccc(C(C)C)cc2)CC3=O)n1` (centres undefined), 20.4% (active); as for `COc1ccc(/C=C/C(=O)NC(=S)NN2CCCCC2c2cccnc2)cc1` (centres undefined), 29.1% (active). As for `N#Cc1ccc(N2Cc3ccccc3/C2=N/C(=O)Nc2ccc(Cl)cc2)cc1`, the figure is 100% (active). As for `Cc1ccc(CCC(=O)Nc2ncc(Cc3cc(Cl)ccc3Cl)s2)o1`, the figure is 18.8%; as for `Cc1ccc(NC(=O)CN2CCC3(O)CCCCC3C2c2ccc3c(c2)OCO3)c(C)c1` (centres undefined), 5.96%. As to `CCOC(=O)C(C)Sc1nc2ccccc2c(=O)n1CC1CCCCC1` (centres undefined), the inhibition is 7.75%. As for `COc1cccc(-c2ccc(C#N)c(SCC(=O)NCCc3ccc(Cl)cc3)n2)c1`, the inhibition is 9.97%. As for `COc1ccc(/C(N)=N/OC(=O)CCCc2ccccc2)cc1`, the figure is 6.54%.

On to `COc1ccc(-c2noc(COc3ccc(Cl)c(C)c3)n2)cc1`, for which the inhibition is 13.3%.

In the case of `O=C(CC(O)(C(F)(F)F)C(F)(F)F)Nc1ccc(Cl)c(Cl)c1`, the inhibition was 20.5% (active).

Take `Cc1ccc(C2=NN(C)c3nc4ccccc4n3C2)cc1`: the inhibition was 8.4%. As to `c1ccc(-c2cc3c(NCC4COc5ccccc5O4)ncnc3s2)cc1` (centres undefined), the inhibition was 19.3%. As for `CC12CN(Cc3ccccc3)CC(C)(CN(Cc3ccccc3)C1)C2=NO`, the figure is 13.2%. As for `CCCc1nc(SCC(=O)Nc2ccccc2OC)c2c(=O)n(C)c(=O)n(C)c2n1`, the figure is 20.6% (active). Take `COC(=O)c1ccc(CSc2nc3cc(Cl)ccc3o2)cc1`: the inhibition was 11.2%. In the case of `CCOc1ccc(S(=O)(=O)N/N=C(\C)c2ccc(Cl)c(Cl)c2Cl)cc1`, the inhibition was 17.7%. As for `O=C(Oc1ccccc1)Oc1ccc2c(c1)oc(=O)c1ccccc12`, the figure is 3.68%. `COc1ccc(-c2nc3ccccc3n2CCC(C)C)cc1OC`: the inhibition is 8.19%. As for `C=CCNCCCCOc1ccccc1`, the inhibition is -1.26%.

On to `O=C1CC(c2cccc(Cl)c2)CC(O)=C1C=Nc1ccccc1` (centres undefined), for which the inhibition was 17.3%. As for `Cc1ccccc1N1CCN(CCCOc2ccc3c(C)cc(=O)oc3c2)CC1`, the figure is 19.3%; as for `CCCCC(O)(CCCC)C(=O)NN(C(=O)CCl)c1ccccc1`, 7.18%; as for `Cc1ccccc1OC(=O)Cn1c(C(F)(F)F)nc2ccccc21`, 7.05%. On to `Cc1ccc(S(=O)(=O)N(Cc2ccc(Cl)cc2)c2ccccc2C(=O)NCc2cccnc2)cc1`, for which the inhibition was 28.4% (active). As to `O=S(=O)(Cc1cc(Sc2ccccc2)nc(-c2ccccc2)n1)c1ccccc1`, the inhibition was 11.8%. As for `CN(C)Cc1ccc(F)cc1Sc1cc(Cl)ccc1Cl`, the figure is 11.3%; as for `N=c1n(Cc2ccc(Cl)cc2)c2ccccc2n1CC(O)c1ccco1` (centres undefined), 13.8%. As for `CCCCCNC(=O)Cc1ccc(OC)cc1`, the figure is 1.16%; as for `Cc1cccc(OCC(O)Cn2c(=N)n(CCN3CCOCC3)c3ccccc32)c1` (centres undefined), 4.2%; as for `COc1ccc(NC(=O)/C(Cl)=C(/Cl)S(=O)Cc2ccc(C)cc2)cn1` (centres undefined), 42.1% (active). As for `Cc1cc(C(=O)OCC(=O)N2c3ccccc3NC(=O)C2(C)C)c(C)n1-c1ccccc1`, the figure is 5.21%.
